PubChem BioAssay (EPA / NIEHS)
Inconclusive results are not listed. Activity calls are given as the source filed them. The calls were made as follows, unless noted: active = hit-call score of the fitted dose curve at least 0.9, where 1 is the maximum; inactive = score below 0.9.

How the values were obtained:
DIO1 (gene 1733) = assay: CCTE_GLTED_hDIO1: CCTE's human Deiodinase 1 (DIO1) Inhibition Assay, Great Lakes Toxicology and Ecology Division (GLTED) Lab (AID 2283987; active = hit-call score of the fitted dose curve at least 0.9, where 1 is the maximum;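 also: isolated human DIO1 enzyme in a cell-free setup rather than cells; enzyme activity read as free iodide liberated from substrate via Sandell-Kolthoff colorimetry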)
In short: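 Chemicals are tested on human DIO1 without cells for 3 h. Uninhibited enzyme frees iodide, which speeds cerium(IV) reduction by arsenic and is read by spectrophotometry.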

[1] = biological target: Ratio of Nucleoli Translocation and Cytoplasm, AR (gene 367) (UniProt P10275); assay: UPITT_HCI_U2OS_AR_TIF2_Nucleoli_Cytoplasm_Ratio_Antagonist: University of Pittsburgh U2OS Androgen Receptor-Transcriptional Intermediary Factor 2 (AR-TIF2) Antagonism High Content Imaging Assay for Ratio of Nucleoli Translocation and Cytoplasm (AID 2283999; active = hit-call score of the fitted dose curve at least 0.9, where 1 is the maximum;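 also: antagonists lower the DHT-driven ratio of nucleolar to cytoplasmic red signal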)
In short: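 High-content imaging quantifies the red nucleolar:cytoplasmic fluorescence ratio in U2OS cells with AR-RFP and TIF2-GFP. Final concentrations are 20 uM (screen) or 0.195–50 uM (dose response), analysed against DHT as baseline.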

[2] = biological target: Ratio of Nucleoli Translocation and Cytoplasm, AR (gene 367) (UniProt P10275); assay: UPITT_HCI_U2OS_AR_TIF2_Nucleoli_Cytoplasm_Ratio_Agonist: University of Pittsburgh U2OS Androgen Receptor-Transcriptional Intermediary Factor 2 (AR-TIF2) Agonism High Content Imaging Assay for Ratio of Nucleoli Translocation and Cytoplasm (AID 2284000; active = hit-call score of the fitted dose curve at least 0.9, where 1 is the maximum;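 also: hits raise the red nucleolar to cytoplasm ratio above vehicle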)
In short: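 Read-out first: nucleolar-to-cytoplasm ratio of red (AR-RFP) signal, quantified by high-content imaging in U2OS cells co-expressing TIF2-GFP. Activity is scored as signal increase over DMSO. Single-point screening used 20 uM final (0.2% DMSO).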

[3] = CCTE_Simmons_MITO_basal_resp_rate: CCTE's HepG2 Seahorse XF Respirometric Screening Assay at Basal Respiratory State, Simmons Lab (AID 2284001); conditions: actives raise or lower the signal
In short: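 HepG2 respirometry; 7-pt titration 125 nM–100 uM final; kinetic OCR at 6 min intervals for 72 min; n=3 biological, technical singles; DMSO baseline, gain or loss fit; fenpyroximate (decrease) and 2,4-DNP (increase) controls.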

[4] = CCTE_Simmons_MITO_inhib_resp_rate: CCTE's HepG2 Seahorse XF Respirometric Screening Assay at Inhibited Respiratory State [full ETC block], Simmons Lab (AID 2284006); conditions: actives raise or lower the signal
In short: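 Inhibited respiration was taken as HepG2 oxygen consumption after rotenone/antimycin A, which followed test-compound and FCCP injections. Chemicals were tested at seven final concentrations from 125 nM to 100 uM. Activity was fitted bidirectionally relative to DMSO.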

[5] = CCTE_Harrill_HTTr_Viability_MCF7: CCTE's 6-hour Cell Viability Assessment for the High-Throughput Transcriptomics (HTTr) Platform, in MCF-7 cells cultured in DMEM + 10% fetal bovine serum, Harrill Lab (AID 2284010)
In short: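 Viability measured through PI dye exclusion by high-content imaging at 6 h post-dosing.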

[6] = CCTE_Harrill_HTTr_Apoptosis_MCF7: CCTE's 6-hour Apoptosis Assessment for the High-Throughput Transcriptomics (HTTr) Platform, in MCF-7 cells cultured in DMEM + 10% fetal bovine serum, Harrill Lab (AID 2284011)
In short: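 Apoptosis in MCF-7 cells grown in DMEM with 10% fetal bovine serum was scored after a six hour exposure by high content imaging of caspase-3/7 activation (CellEvent Caspase 3/7 Green), with DMSO serving as negative control and baseline.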

[7] = CCTE_Harrill_HTTr_CellCount_MCF7: CCTE's Cell Proliferation Assessment for the High-Throughput Transcriptomics (HTTr) Platform, Harrill Lab (AID 2284012; active = hit-call score of the fitted dose curve at least 0.9, where 1 is the maximum;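 also: count of Hoechst-stained nuclei per well by high-content imaging in MCF-7 cells; cells exposed to compound for six hours; intended direction is loss of nuclei count meaning fewer cells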)
In short: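 Nuclei counting (Hoechst, high content imaging) in MCF-7 after a 6 h treatment at eight concentrations. Activity fitted bidirectionally, DMSO as negative control.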

[8] = CCTE_Shafer_MEA_acute_spike_number: CCTE's Neural Acute Assay for Total Number of Spikes, Shafer Lab (AID 2284008);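 as to AC50: curve fitted for decrease in spike count so AC50 reflects inhibitors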
In short: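 Using an adaptive detector set to 8x rms noise, spikes were counted in 40-min windows before and after compound addition (0.03-40 uM) to rat cortical networks at 37 C; the well-level change from baseline was analysed relative to DMSO.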

[9] = CCTE_Shafer_MEA_acute_firing_rate_mean: CCTE's Neural Acute Assay for Mean Firing Rate, Shafer Lab (AID 2284009);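 also: analyzed for loss of signal so actives lower firing rate relative to DMSO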
In short: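 Percent change in well-mean firing rate was derived from extracellular spikes detected at 8x rms noise (300-5000 Hz band-pass) before and after a 40-min compound exposure. Cultures were primary rat cortical neurons, tested at 0.03-40 uM.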

Measured: AC50

Ratio of Nucleoli Translocation and Cytoplasm, AR (gene 367), sequence (P10275 whole entry, looked up): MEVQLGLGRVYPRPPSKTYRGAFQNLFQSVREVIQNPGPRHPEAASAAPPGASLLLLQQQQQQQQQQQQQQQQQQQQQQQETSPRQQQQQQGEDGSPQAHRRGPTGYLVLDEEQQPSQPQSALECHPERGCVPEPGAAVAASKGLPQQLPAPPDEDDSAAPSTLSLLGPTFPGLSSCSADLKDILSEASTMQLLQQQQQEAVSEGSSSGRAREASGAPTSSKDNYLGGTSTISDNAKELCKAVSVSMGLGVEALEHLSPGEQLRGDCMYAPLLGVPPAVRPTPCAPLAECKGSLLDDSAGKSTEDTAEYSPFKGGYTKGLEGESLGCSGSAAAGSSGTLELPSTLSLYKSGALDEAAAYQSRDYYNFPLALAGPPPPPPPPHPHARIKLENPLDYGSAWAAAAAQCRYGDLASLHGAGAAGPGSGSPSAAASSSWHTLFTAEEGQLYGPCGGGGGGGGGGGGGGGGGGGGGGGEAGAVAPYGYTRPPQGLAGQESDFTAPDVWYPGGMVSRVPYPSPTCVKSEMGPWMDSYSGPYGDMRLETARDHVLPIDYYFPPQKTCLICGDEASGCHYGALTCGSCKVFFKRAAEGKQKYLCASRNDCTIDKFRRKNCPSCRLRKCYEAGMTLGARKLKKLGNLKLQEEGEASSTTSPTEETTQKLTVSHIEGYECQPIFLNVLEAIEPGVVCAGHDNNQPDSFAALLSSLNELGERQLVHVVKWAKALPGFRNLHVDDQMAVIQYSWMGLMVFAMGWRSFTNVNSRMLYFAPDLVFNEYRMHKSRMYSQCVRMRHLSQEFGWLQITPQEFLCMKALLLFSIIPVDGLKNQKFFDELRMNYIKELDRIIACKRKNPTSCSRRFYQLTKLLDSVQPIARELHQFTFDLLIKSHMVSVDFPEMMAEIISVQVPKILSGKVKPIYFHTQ

CCOc1cccc(-n2cc(C(=O)N3CCN(c4cc(C(=O)O)c5ccccc5c4)CC3)nc2-c2ccc(C)cc2)c1
active: DIO1 (gene 1733) 151 µM
not listed: [8] | [9]
inactive: all other assays above

O=C(OC[C@H]1O[C@@H](OC(=O)c2cc(O)c(O)c(OC(=O)c3cc(O)c(O)c(O)c3)c2)[C@H](OC(=O)c2cc(O)c(O)c(OC(=O)c3cc(O)c(O)c(O)c3)c2)[C@@H](OC(=O)c2cc(O)c(O)c(OC(=O)c3cc(O)c(O)c(O)c3)c2)[C@@H]1OC(=O)c1cc(O)c(O)c(OC(=O)c2cc(O)c(O)c(O)c2)c1)c1cc(O)c(O)c(OC(=O)c2cc(O)c(O)c(O)c2)c1
active: DIO1 (gene 1733) 17.7 µM

C1N2CN3CN1CN(C2)C3
inactive: [2] | [5] | [6]

CCCN(C1CCN(C(=O)C2CCNCC2)CC1)[C@@H]1CCc2ccc(OC)cc2C1
inactive: [1] | [8] | [9] | [5] | [6] | [7]

CCCCCCc1ccc(O)cc1O
active: DIO1 (gene 1733) 128 µM | [2] 14.8 µM | [3] 20.4 µM | [8] 12.8 µM | [9] 12.9 µM
inactive: [1] | [4] | [5] | [6] | [7]

CCC(C)(C)C(=O)O[C@H]1C[C@@H](C)C=C2C=C[C@H](C)[C@H](CC[C@@H]3C[C@@H](O)CC(=O)O3)[C@H]21
inactive: [8] | [9]
active: DIO1 (gene 1733) 49 µM

COc1ccc(/C=C/S(=O)(=O)NC(=O)c2ccc(C)cc2Cl)cc1
active: [3] 24.6 µM
inactive: [4] | [5] | [6]

O=C(O)c1cc(N=Nc2ccc(S(=O)(=O)Nc3ccccn3)cc2)ccc1O
active: DIO1 (gene 1733) 27.3 µM | [8] 0.00807 µM | [9] 0.00818 µM
inactive: [5] | [6] | [7]

CC[C@H](C)C(=O)O[C@H]1C[C@@H](C)C=C2C=C[C@H](C)[C@H](CC[C@@H]3C[C@@H](O)CC(=O)O3)[C@H]21
active: DIO1 (gene 1733) 48.1 µM
inactive: [5] | [6]

CN(C)c1ccc(N=NS(=O)(=O)O)cc1
inactive: [1] | [2] | [5] | [6] | [7]

Cc1[nH]cnc1C[C@H]1CCc2c(C)c3ccccc3n2C1=O
active: [3] 30.5 µM | [8] 4.12 µM | [9] 4.13 µM
inactive: [4] | [5] | [6] | [7]
